Assay outcomes (PubChem BioAssay)
Most compounds without a hit are left out; they make up all but 2.4% or so of the library.
Pol eta inh = inhibitors of human DNA polymerase eta; Q9Y253; actives 1.2% (n = 390,000); Potency, µM (series often up to 114 µM), most hits filed as inhibitors; AID 588591; recombinant Pol eta, fluorescent DNA replication assay
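Fluorescent replication assay: 50 nM final substrate added after a 15 min room-temperature compound preincubation with 10 nM enzyme. Signal taken at 0 min and again at 10 min.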
POLB inh = blocks human DNA polymerase beta activity; P06746; Pol beta primer extension/strand displacement, fluorescence kinetic; Potency, µM (top dose mostly 114 µM), actives largely listed as inhibitors; actives 1.3% (n = 340,000)
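Pol beta (10 nM) and compounds were preincubated 15 min at room temperature, then 50 nM substrate (final) started primer extension/strand displacement. Reads were taken at 0 and 10 min; concentration-response data were fitted to a four-parameter Hill equation.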
Pol iota inh = inhibitors of human DNA polymerase iota; Q9UNA4; Pol iota fluorescent replication assay, 10 min; Potency, µM (top dose mostly 115 µM), usual class: inhibitors; actives 1% (n = 390,000); AID 588590
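Fluorescent replication assay read twice, at 0 min and 10 min after adding 50 nM (final) substrate. Enzyme (10 nM) and compounds were first incubated 15 min at room temperature; enzyme-free buffer wells were negative controls.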
FEN1 inhibitor = blocks human flap endonuclease 1; actives 0.35% (n = 390,000); Recombinant FEN1 flap cleavage, fluorescence, 15 min; P39748; Potency, µM (titrated, usually from 114 µM), hits mostly inhibitors; further: nearly all actives have a fitted effect of over 65% in size
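Concentration–response screening of FEN1 (10 nM): 15 min compound preincubation at room temperature, reaction started with 50 nM substrate and read at 0 and 15 min. Corrected, normalized data were fitted by a four-parameter Hill equation.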
WRN helicase inh = blocks human WRN helicase; Q14191; WRN helicase unwinding, fluorescent forked duplex, kinetic; Potency, µM (series often up to 114 µM), usual class: inhibitors; actives 0.46% (n = 360,000); further: nearly all actives have a fitted effect of over 55% in size
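Kinetic red-fluorescence monitoring (525/598 nm) tracks WRN helicase activity after 100 nM fluorophore-quencher forked duplex and 2 mM ATP are added to 20 nM enzyme pretreated 15 min at room temperature with compound.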
POLK inh = DNA polymerase kappa (human) inhibition | Q9UBT6 | purified Pol kappa, fluorescent DNA synthesis assay, 10 min | Potency, µM (highest dose often 107 µM), most hits filed as inhibitors | actives 0.53% (n = 400,000)
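Fluorescent qHTS in 1536-well format: enzyme (10 nM) and compound sat 15 min at room temperature before 50 nM substrate (final) was added. Signal taken at 0 and 10 min; no-enzyme buffer wells were negative controls.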
Hits are given with their value; n = inactive; u = inconclusive; x = no result given; [ ] = another dose, or the depositor's remark. The call rests on the fitted dose curve; in most records, active means well fitted curve in the direction sought with a large enough effect; inconclusive means small, poorly fitted or top-dose-only effect, or another doubt; inactive means no such curve, though single readings can be large; an effect the other way counts as inactive or inconclusive.

SMILES	Pol eta inh	POLB inh	Pol iota inh	FEN1 inhibitor	WRN helicase inh	POLK inh
CCc1ccc(-n2nc(C)c3c(C)cc(=O)n(CC(=O)NCc4ccc(C)cc4)c32)cc1	n	n	n	n	x	n
COCCNC(=O)CCC(=O)N1Cc2cccc(OC)c2Oc2ncccc21	n	n	n	n	x	n
C[C@H](NC(=O)CNC(=O)[C@@H](NC(=O)[C@H](Cc1ccccc1)NC(=O)CNC(=O)CNC(=O)[C@@H](N)Cc1ccccc1)[C@@H](C)O)C(=O)N[C@@H](CCCN=C(N)N)C(=O)N[C@@H](CCCCN)C(=O)N[C@@H](CO)C(=O)N[C@@H](C)C(=O)N[C@@H](CCCN=C(N)N)C(=O)N[C@H](CN)CCCCN	x	x	x	x	x	n[19.4 µM]
Nc1ncnc2c1nc(Sc1ccc(Cl)cc1)n2[C@H]1OC2COP(=O)(O)O[C@@H]2C1O (stereo not given in full)	x	x	x	x	x	n
c1ccc2c(NCCN3CCOCC3)nc(-c3ccc4c(c3)OCO4)nc2c1	x	x	x	x	x	n
C=CCNC(=O)c1ccccc1NC(=O)Nc1ccccc1	n	n	89.1µM	n	n	n
CCCCCCCCCCCCCCCCCCN(CCCCCCCCCCCCCCCCCC)c1ccc(/C=C/c2ccnc3ccccc23)cc1	x	x	n	n	x	n
Clc1ccc(-c2nnc(-c3ccco3)nc2N2CCCCC2)cc1	u	40µM	n	n	u	n
O=C1OC(c2ccc(O)cc2)(c2ccc(O)cc2)c2ccccc21	n	n	n	n	n	n
CSc1ccc(C2C(C#N)=C(N)Oc3cc4c(cc32)OCO4)cc1 (stereo not given)	n	n	n	n	n[11.6 µM]	89.1µM
O=C(OCc1cc(=O)n2nc(-c3cccs3)sc2n1)c1ccccc1Cl	u	35µM	u	n	x	u
CC(=O)NC1C(=O)N(CCN2CCOCC2)c2ccc(C)cc21 (stereo not given)	25.1µM	u	n	u	n	n
NC(=O)c1ccsc1NC(=O)COC(=O)c1cnccn1	u	x	79µM	n	u	u
N#CC1=C(N)C2=C(N3CCCCC3)CCCC2C1(C#N)C#N (stereo not given)	n	n	u	u	u	50.1µM
COc1ccc(/C=C/C(=O)NCc2ccccn2)cc1	n	n	n	n	n	n
O=C(O)c1cc(O)c2c(c1)[C@H]([C@H]1c3cc(C(=O)O)cc(O)c3C(=O)c3c(O[C@@H]4OC(CO)C(O)C(O)C4O)cccc31)c1cccc(O[C@@H]3OC(CO)C(O)C(O)C3O)c1C2=O (stereo not given in full)	x	x	x	x	x	0.891µM
COc1ccc(-c2noc(-c3ccc(NCCc4ccccc4)c([N+](=O)[O-])c3)n2)cc1OC	n	n	n	n	x	n
COc1ccc(N2CCN(C(CNC(=O)c3c(F)cccc3F)c3ccc4c(c3)OCO4)CC2)cc1 (stereo not given)	n	n	n	n	x	n
COc1cc(/C=C(\C#N)C(N)=O)ccc1OCc1c(C)no[n+]1[O-]	n	n	n	n	n	n
Cc1occc1C(=O)NCc1cccc(CNC(=O)c2ccoc2C)c1	3.5µM	22µM	16µM	u	40µM	32µM
CC#C[C@]1(O)CC[C@H]2C3CCC4=CC(=O)CCC4=C3[C@@H](c3ccc(N(C)C)cc3)C[C@@]21C (stereo not given in full)	n	n	u	x	x	n[19.4 µM]
COc1cccc(NC(=O)Cn2nnc(-c3nc(-c4ccccc4)no3)c2N)c1	n	18µM	89µM	n	x	n
O=C(CSCC(=O)NCc1ccco1)NCc1ccco1	n	n	n	n	n	n
Cc1ccc(OCC(=O)OCc2cc(=O)n3nc(-c4cccs4)sc3n2)cc1	n	u	u	n	x	n
O=C1c2ccccc2-c2n[nH]c3cccc1c23	u	31.6µM	u	u	n[11.6 µM]	u
SMILES	Pol eta inh	POLB inh	Pol iota inh	FEN1 inhibitor	WRN helicase inh	POLK inh
O=C1C(c2ccccc2)=[N+]([O-])c2ccccc21	u	x	8.9µM	u	71µM	n
Cc1cc(C=C2C(=O)c3ccccc3C2=O)c(C)n1-c1cccc(C(=O)O)c1	45µM	u	u	n	n	u
c1ccc(CNc2ncncc2-c2ccoc2)cc1	x	x	x	x	x	n
COc1ccccc1NC(=O)c1oc2ccccc2c1NC(=O)c1cccc(OC)c1OC	n	n	n	n	x	n
O=C(Nc1ccc(S(=O)(=O)Nc2ncccn2)cc1)c1nn(Cc2ccccc2)c(=O)c2ccccc12	79µM	u	u	n	n	n
CC(=O)OCCNc1cc(SCc2ccco2)c2nonc2c1[N+](=O)[O-]	u	u	18µM	u	u	79µM
O=C(O)Cc1sc(Nc2cccc3ccccc23)nc1-c1ccc(Cl)cc1	79µM	u	n	n	n[11.6 µM]	n
O=c1c2c3c(sc2n(CCN2CCCC2)c(=O)n1Cc1ccco1)CCCCC3	n	u	n	n	n	n
COc1cc(/C=N/Nc2ccc(C(=O)O)cc2)cc(OC)c1OC	n	n	n	n	n	n
Cc1ccc(CSc2nc(=O)c3c(C)cc(C)nc3n2C2CC2)cc1	n	n	n	n	x	n
O=C(COc1ccccc1C(=O)Nc1ccccc1)Nc1ccc(Br)cc1	x	x	n	n	x	n
CC(=O)Nc1cc(-c2cccc(C(=O)NCCN(C)C)c2)cn2c(-c3cccc(C(F)(F)F)c3)cnc12	x	x	x	x	79.4µM	x
Nc1ccc(OC(=O)Nc2ccc(O)cc2)cc1	n	n	20µM	n	n	n
O=[N+]([O-])c1ccc(S(=O)(=O)Nc2nc(-c3ccccc3)cs2)cc1	n	u	n	n	n	n
O=C(COC(=O)/C=C/c1ccc2ccccc2n1)NNC(=O)c1ccccc1	40µM	x	x	x	n	x
CC[n+]1c(/C=C/Nc2ccccc2)sc2ccccc21	n	n	u	n	n	n
O=c1c(S(=O)(=O)c2ccc(Cl)cc2)cn(Cc2ccccc2)c2ccc(F)cc12	n	n	n	n	n	n
CCc1c(C)sc2c1CCN(Cc1cccc(F)c1)C2c1ccccc1 (stereo not given)	n	n	n	n	x	n
O=C(CS(=O)CC(=O)Nc1cnc2ccccc2c1)Nc1ccc(Cl)cc1 (stereo not given)	u	50µM	u	n	n	n
CCOc1ccc(-c2nnc(SCC(=O)Nc3ccc4c(c3)c3ccccc3n4CC)n2N)cc1	u	40µM	50µM	n	n	n
O=C(COC(=O)C1CC(=O)N(Cc2ccccc2)C1)c1ccc(Br)cc1 (stereo not given)	n	n	n	n	n	n
O=C(CN1CCCCCCC1)N/N=C/c1ccc([N+](=O)[O-])o1	u	u	45µM	n	n[11.6 µM]	u
CCc1ccccc1Nc1nn2c(=O)c3ccc(C(=O)NCc4ccccc4Cl)cc3nc2s1	n	n	u	n	x	n
O=c1c2ccccc2oc2cc(O)c(C3COCC(CO)C(O)C(O)C3O)c(O)c12 (stereo not given)	x	x	x	x	x	2.51µM
Cc1c(N=C2N=C(NC(=O)c3ccc(F)cc3)c3ccccc32)c(=O)n(-c2ccccc2)n1C	u	n	u	n	n	13µM
O=C(NC1CCSC1=O)c1cccc(C(=O)NC2CCSC2=O)c1 (stereo not given)	u	50µM	u	n	n	n
CCOc1ccc(/C=C2\SC(=O)N(c3ccc(O)cc3)C2=O)cc1OC	n	n	n	n	n	n
Cc1nc(SCC(=O)c2ccccc2)c(C#N)c(-c2ccco2)c1C(=O)NCc1ccco1	20µM	n	u	n	u	u
COc1ccc2c(c1)Cc1sc(NC(=O)c3cccs3)nc1-2	u	n	n	n	n	n
